± gives the standard deviation.

Experimental findings from the supplement of paper PMC10338343 are described below.

The test system of the experiment is MILI (PIWIL2) piRISC loaded with L1MC piRNA (26 nt). Kind of experiment: pre-steady-state target cleavage rate (min^-1); guide: L1MC piRNA 5'p-UAACUAAAUACUAUGCAAGCUGUAGG; MIWI and MILI are mouse PIWI proteins and EfPiwi is from a freshwater sponge; tags in brackets are library labels; higher = faster piRNA-guided slicing of the target. Conditions: auxiliary factor: 500 nM mouse GTSF1. The method in brief: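 In Cleave-'n-Seq, a transcribed, DNA-blocked target RNA library (0.1 nM) was combined with 1 nM active affinity-purified piRISC bearing one synthetic guide, with or without 500 nM GTSF1 partner protein. Reactions ran in HEPES–potassium acetate buffer at 33 °C for 0–8 or 0–960 min. Uncleaved targets were sequenced and normalised to depth and to weakly complementary targets, three trials were pooled, and k3 was capped at 0.0001 min^-1. The pre-steady-state cleavage rate was obtained by fitting a burst-and-steady-state model.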
Take UCCUGGAUGACGAUGCAUAGUAUUUAGUAA: the “pre-steady-state target cleavage rate” value came to 0.128 ± 0.016. Next, UCCUGGAACUCGUUGCAUAGUAUUUUCAAA: 0.0397 ± 0.011; UCCUGGUAGUCCUUGCAUAGUAUUUAGAAA: 0.0521 ± 0.017; UCCUGGAACAGCUUGCUUAGAAUUUAGUUA: 0.0285 ± 0.0057. UCCUGGUACAGCUUGCAAAGUAUUUACAAA: the “pre-steady-state target cleavage rate” value was 0.0115 ± 0.0055. Next, UCCUGGAUGUCCUUGCAUAGUAUAAAGUAA: 0.0169 ± 0.0066; UCCUCCUACAGCUUGCAUAGUUUUUAGAUA: 0.0768 ± 0.022. Take UCCUGGAUGUCCUUGCAUAGUAUUAACUUA: the “pre-steady-state target cleavage rate” value worked out at 0.0115 ± 0.0049. To UCCUCCUACAGCUUCGUUAGUAUUUAGAAA belongs 0.0202 ± 0.0065; to UCCUGGAUCAGCUUGCAUACUAUUUACAAA, 0.0104 ± 0.0042. To UCCUGGAUGAGCAACCAUAGUAUUUAGUUA belongs 0.0437 ± 0.011; to UCCUGGAUGAGCUUGCAUAGUAAUAAGUUA, 0.202 ± 0.045. To UCCUGCUACAGCUUGCAUAGUUUUUAGAAA belongs 0.0163 ± 0.0061. As to UCCUCCUACAGCUUGCAUAGUAAAAUCAAA, the “pre-steady-state target cleavage rate” value was determined as 0.0893 ± 0.023.

Regarding UCCUGGAUGAGCUUGCAUAGUAUUUUCAAA, the “pre-steady-state target cleavage rate” value came to 0.00959 ± 0.0061. Next, UCCUGGAUGAGCUUGCUUAGUAUUUACAAA: 0.0262 ± 0.011; UCCUGGAUGUCCUUCGAUAGUAUUUAGUUA: 0.00794 ± 0.0037; UCCUGGAUCAGCUUGCAUAGAAUUUAGAAA: 0.0123 ± 0.0052. To UCCUGGAUGUCCUUGCAUAGUAUUUUCUUA belongs 0.0376 ± 0.011. Next, UCCUGGAACAGCUUGCAUAGUAUAUUCAAA: 0.0758 ± 0.022; UCCUGGUACAGCUUGCAUUGUAUUAAGUUA: 0.0503 ± 0.011. UCCUGGUACAGCAUGCAUAGAAUUUAGUUA: the “pre-steady-state target cleavage rate” value stood at 0.197 ± 0.07. To UCCUGGAUGUGCUAGCAUAGUAUUUAGAUA belongs 0.0954 ± 0.023; to UCCUGGAACAGCUUGCAAUGUAUUUAGAAA, 0.0719 ± 0.018.
